# Measured values as given in the supplement of paper PMC10338343.
# ± gives the standard deviation.
# System: MILI (PIWIL2) piRISC loaded with L1MC piRNA (26 nt)
# Assay: pre-steady-state target cleavage rate (min^-1); guide: L1MC piRNA 5'p-UAACUAAAUACUAUGCAAGCUGUAGG; MIWI and MILI are mouse PIWI proteins and EfPiwi is from a freshwater sponge; tags in brackets are library labels; higher = faster piRNA-guided slicing of the target
# Conditions: auxiliary factor: 500 nM mouse GTSF1
# How it was run: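 Three pooled Cleave-'n-Seq trials supplied the data, with k3 capped at 0.0001 min^-1. In each, […] transcribed, DNA-blocked target RNA library and 1 nM active affinity-purified piRISC with one synthetic guide reacted in HEPES–potassium acetate buffer at 33 °C for 0–8 or 0–960 min, with or without 500 nM GTSF1 partner protein. Uncleaved targets were sequenced and normalised to depth and to weakly complementary targets. A burst-and-steady-state fit provided the pre-steady-state cleavage rate.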
# 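Also: 1 nM active piRISC with 0.1 nM target library at 33 °C single turnover.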
row,Sequence,pre-steady-state target cleavage rate
1,UCCUCCUACAGCUUGCAUAGUAGUUUAGUUA,0.23 ± 0.022
2,UCCUGGAACAGCCUGCAUAGUAUUUAGUUA,0.247 ± 0.012
3,UCCUGGAUCAGGUUGCAAAGUAUUUAGUUA,0.121 ± 0.011
4,UCCUGCUAGACCUUGCAUAGUAUUUAGUUA,0.171 ± 0.02
5,UCCUGGUAGAGCUUGCAUAGUAUAUAGUUA,0.207 ± 0.027
6,UCCUGGAUGAGCUUGCAUAGUAUUUAGUAA,0.218 ± 0.019
7,UCCUGCAUGAGCUUGCAUAGUAUUUAGUAA,0.234 ± 0.024
8,UCCUCCUACAGCUUGCAUCGUAUUUAGUUA,0.129 ± 0.013
9,UCCUGGAUCAGCUUCAUAGUAUUUAGUUA,0.235 ± 0.012
10,UCCUGGAUGACGUUGCAUAGUAUUUAGUUA,0.176 ± 0.02
11,UCCUGGAUCACGCUUGCAUAGUAUUUAGUUA,0.205 ± 0.018
12,UCCUGGAUCAGCUUGCAUAGUAUUUAGAUA,0.114 ± 0.013
13,UCCUGGAACAGCUUGCAUAGUAUUUAGUAA,0.247 ± 0.021
14,UCCUGGAUCAGCUUGCAAAGUUUUUAGUUA,0.00906 ± 0.0052
15,UCCUGGUUCAGCUUGCAUAGUAAUUAGUUA,0.235 ± 0.024
16,UCCUCCUACAGCUUGCAUAGUAUUUAGUAA,0.246 ± 0.021
17,UCCUGCUACAGCUUCGAUAGUAUUUAGUUA,0.253 ± 0.02
18,UCCUGGAACAGCUUGCAUGGUAUUUAGUUA,0.283 ± 0.022
19,UCCUCCUACAGCUUGCAUAGUAUUUAGAUA,0.205 ± 0.035
20,UCCUGGAACAGCUUGCAUGUAUUUAGUUA,0.083 ± 0.014

row,Sequence,pre-steady-state target cleavage rate
1,UCCUGGAACAUGCUUGCAUAGUAUUUAGUUA,0.184 ± 0.011
2,UCCUGGAUCAGGUAGCAUAGUAUUUAGUUA,0.118 ± 0.013
3,UCCUGGAACAGACUUGCAUAGUAUUUAGUUA,0.217 ± 0.014
4,UCCUGGAUGUCCUUGCACAGUAUUUAGUUA,0.145 ± 0.028
5,UCCUGGAUCAGCUUACAUAGUAUUUAGUUA,0.249 ± 0.014
6,UCCUGCUACAGCUAGCAUAGUAUAUAGUUA,0.27 ± 0.03
7,UCCUGCUUCAGCUUGCAAAGUAUUUAGUUA,0.122 ± 0.0063
8,UCCUGCUACAGGAUGCAUAGUAUUUAGUAA,0.301 ± 0.044
9,UCCUCGUACAGCUAGCAUAGUAUUUAGUUA,0.281 ± 0.012
10,UCCUGGUACAGCUUGCAUUGUAUUUAGUUA,0.171 ± 0.017
11,UCCUGCUACAGCUGGCAUAGUAUUUAGUUA,0.293 ± 0.019
12,UCCUGGAUGAGCUUGCAUAGUAAUUAGUUA,0.184 ± 0.018
13,UCCUGGAUGAGCUUGCUUAGUAUUUAGUUA,0.17 ± 0.01
14,UCCUCCUACAGCUAGCAUAGUAUUUAGUUA,0.27 ± 0.019
15,UCCUGGAUGAGGUUGCAUAGUAAUUAGUUA,0.117 ± 0.032
16,UCCUGCUACAGCUUGCAUAGUAUUUAUUUA,0.148 ± 0.03
17,UCCUGUUACAGCUUGCAUAGUAUUUAGUUA,0.328 ± 0.018
18,UCCUGGAUCAGCUUCGAUAGUAUUUAGUUA,0.233 ± 0.018
19,UCCUGGAACCAGCUUGCAUAGUAUUUAGUUA,0.365 ± 0.032
20,UCCUGCUACUGCUUGCAUACUAUUUAGUUA,0.0731 ± 0.011
